The supplement of paper PMC11732987, “Enantioselective OTUD7B fragment discovery through chemoproteomics screening and high-throughput optimisation” (Communications Chemistry, 2025)

What was measured:
Test in all cases: log2 ratio of Biotin-Ahx-Ub-VS probe labelling (fragment/DMSO); higher = less target engagement (more negative = stronger competition), active = hit call of the paper (q ≤ 0.05, log2 ratio ≤ -1)
Conditions in all cases: compound concentration: 200 uM; treatment time: 3 h
USP34 = USP34 (UniProt Q70CQ2)
Sequence of USP34 (Q70CQ2 whole entry, the tested form may be a part): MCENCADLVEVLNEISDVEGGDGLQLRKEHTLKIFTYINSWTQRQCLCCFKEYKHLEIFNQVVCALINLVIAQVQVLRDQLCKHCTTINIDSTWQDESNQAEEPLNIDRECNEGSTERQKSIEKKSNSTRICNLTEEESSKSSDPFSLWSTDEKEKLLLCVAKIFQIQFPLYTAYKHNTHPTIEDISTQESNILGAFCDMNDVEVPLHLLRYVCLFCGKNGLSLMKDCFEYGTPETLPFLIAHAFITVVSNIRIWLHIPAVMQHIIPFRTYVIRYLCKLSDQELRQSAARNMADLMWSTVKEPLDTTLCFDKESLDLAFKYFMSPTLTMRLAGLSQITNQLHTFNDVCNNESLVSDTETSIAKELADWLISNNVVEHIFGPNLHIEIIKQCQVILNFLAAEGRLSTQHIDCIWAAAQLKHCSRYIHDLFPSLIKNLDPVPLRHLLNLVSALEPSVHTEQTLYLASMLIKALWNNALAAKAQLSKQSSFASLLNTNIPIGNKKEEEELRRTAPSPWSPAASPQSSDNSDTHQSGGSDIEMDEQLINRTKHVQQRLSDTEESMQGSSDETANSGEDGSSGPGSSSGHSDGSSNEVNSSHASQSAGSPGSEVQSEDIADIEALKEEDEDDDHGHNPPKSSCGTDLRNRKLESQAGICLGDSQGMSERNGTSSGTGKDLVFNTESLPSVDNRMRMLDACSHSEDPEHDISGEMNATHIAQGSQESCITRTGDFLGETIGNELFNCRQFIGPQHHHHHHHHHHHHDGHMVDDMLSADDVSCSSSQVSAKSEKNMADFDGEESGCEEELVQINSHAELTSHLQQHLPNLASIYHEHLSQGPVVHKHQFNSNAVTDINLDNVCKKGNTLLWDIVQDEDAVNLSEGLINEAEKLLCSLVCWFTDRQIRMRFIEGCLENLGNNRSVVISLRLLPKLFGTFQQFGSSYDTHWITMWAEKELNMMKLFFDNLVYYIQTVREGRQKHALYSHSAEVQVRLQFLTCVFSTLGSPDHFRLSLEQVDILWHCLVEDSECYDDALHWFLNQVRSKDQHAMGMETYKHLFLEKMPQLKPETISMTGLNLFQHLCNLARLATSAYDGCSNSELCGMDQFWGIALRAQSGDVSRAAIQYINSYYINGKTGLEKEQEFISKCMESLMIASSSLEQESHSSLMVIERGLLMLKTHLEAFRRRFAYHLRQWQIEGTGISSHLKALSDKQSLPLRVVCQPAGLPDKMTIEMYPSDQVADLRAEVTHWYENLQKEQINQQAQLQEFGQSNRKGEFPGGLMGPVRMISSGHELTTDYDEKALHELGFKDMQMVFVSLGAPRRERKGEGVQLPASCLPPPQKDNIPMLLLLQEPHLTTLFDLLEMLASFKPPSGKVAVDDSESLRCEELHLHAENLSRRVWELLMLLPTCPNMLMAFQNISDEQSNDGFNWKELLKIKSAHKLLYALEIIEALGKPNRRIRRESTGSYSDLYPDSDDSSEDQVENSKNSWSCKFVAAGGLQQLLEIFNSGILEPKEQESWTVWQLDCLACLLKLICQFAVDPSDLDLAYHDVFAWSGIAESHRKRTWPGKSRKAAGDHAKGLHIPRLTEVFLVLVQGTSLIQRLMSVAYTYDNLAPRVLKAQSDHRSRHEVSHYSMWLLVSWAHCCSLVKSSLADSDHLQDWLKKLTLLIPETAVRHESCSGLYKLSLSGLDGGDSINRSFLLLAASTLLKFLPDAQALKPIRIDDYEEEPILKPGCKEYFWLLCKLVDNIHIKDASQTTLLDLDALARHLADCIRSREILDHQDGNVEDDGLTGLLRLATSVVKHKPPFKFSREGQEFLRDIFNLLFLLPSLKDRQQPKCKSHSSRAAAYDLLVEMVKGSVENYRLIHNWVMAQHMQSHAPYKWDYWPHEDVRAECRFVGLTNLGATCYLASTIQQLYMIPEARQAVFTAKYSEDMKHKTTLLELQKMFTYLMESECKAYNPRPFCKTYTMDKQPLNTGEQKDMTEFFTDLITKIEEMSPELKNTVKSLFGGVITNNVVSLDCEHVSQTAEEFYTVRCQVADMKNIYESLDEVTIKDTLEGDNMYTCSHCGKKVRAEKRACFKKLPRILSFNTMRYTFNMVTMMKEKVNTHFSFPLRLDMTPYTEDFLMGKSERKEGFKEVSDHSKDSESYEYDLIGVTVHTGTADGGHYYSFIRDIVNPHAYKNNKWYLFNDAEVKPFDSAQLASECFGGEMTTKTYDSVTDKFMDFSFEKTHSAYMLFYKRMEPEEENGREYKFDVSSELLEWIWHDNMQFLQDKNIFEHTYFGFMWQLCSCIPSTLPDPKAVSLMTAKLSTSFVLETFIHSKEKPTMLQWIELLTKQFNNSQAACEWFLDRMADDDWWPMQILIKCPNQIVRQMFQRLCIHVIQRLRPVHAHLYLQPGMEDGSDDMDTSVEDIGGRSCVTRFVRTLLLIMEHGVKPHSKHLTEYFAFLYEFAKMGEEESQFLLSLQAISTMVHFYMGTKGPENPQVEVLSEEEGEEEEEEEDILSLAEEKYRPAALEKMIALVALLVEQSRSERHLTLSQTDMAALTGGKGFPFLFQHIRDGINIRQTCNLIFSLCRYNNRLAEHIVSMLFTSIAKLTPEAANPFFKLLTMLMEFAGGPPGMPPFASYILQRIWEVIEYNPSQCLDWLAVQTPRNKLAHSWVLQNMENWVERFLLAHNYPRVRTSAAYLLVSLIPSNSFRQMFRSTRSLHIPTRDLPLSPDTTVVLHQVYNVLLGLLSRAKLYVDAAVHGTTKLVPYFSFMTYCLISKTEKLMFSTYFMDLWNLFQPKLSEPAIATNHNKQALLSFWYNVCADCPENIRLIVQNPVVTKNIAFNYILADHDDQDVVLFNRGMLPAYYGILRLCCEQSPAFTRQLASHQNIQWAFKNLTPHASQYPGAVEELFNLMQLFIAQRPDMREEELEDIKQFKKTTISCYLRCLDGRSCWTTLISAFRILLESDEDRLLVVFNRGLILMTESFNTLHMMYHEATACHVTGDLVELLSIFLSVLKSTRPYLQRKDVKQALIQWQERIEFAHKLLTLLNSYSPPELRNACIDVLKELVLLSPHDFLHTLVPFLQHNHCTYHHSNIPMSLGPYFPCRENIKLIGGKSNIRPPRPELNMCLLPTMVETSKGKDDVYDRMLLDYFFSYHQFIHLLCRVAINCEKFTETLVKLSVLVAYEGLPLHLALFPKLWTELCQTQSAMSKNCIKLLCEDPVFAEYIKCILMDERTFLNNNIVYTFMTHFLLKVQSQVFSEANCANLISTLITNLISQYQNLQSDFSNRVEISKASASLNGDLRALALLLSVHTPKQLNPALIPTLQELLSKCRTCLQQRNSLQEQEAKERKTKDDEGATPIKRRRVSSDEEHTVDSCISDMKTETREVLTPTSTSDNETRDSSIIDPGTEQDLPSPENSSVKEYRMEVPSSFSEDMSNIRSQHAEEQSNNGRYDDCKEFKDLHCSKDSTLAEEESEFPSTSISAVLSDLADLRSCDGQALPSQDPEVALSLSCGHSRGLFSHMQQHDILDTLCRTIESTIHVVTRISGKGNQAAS
Summary of the method: (§1)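 HEK293T lysate, 495 µg per sample in Tris/CHAPS/IGEPAL buffer with protease inhibitors, was treated in triplicate with fragment at 200 µM or vehicle for 3 h and then with Biotin-Ahx-Ub-VS at 0.5 µM final for 1 h. Labelled DUBs were NeutrAvidin-enriched, digested with LysC and trypsin, and run by diaPASEF LC-MS/MS. Spectronaut label-free quantities were global-median-normalised, and values are average log2 fragment/vehicle ratios by unpaired t-test on proteins with ≥2 unique peptides.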

USP36 = biological target: T1, USP36 (UniProt Q9P275)
T1 sequence (whole entry): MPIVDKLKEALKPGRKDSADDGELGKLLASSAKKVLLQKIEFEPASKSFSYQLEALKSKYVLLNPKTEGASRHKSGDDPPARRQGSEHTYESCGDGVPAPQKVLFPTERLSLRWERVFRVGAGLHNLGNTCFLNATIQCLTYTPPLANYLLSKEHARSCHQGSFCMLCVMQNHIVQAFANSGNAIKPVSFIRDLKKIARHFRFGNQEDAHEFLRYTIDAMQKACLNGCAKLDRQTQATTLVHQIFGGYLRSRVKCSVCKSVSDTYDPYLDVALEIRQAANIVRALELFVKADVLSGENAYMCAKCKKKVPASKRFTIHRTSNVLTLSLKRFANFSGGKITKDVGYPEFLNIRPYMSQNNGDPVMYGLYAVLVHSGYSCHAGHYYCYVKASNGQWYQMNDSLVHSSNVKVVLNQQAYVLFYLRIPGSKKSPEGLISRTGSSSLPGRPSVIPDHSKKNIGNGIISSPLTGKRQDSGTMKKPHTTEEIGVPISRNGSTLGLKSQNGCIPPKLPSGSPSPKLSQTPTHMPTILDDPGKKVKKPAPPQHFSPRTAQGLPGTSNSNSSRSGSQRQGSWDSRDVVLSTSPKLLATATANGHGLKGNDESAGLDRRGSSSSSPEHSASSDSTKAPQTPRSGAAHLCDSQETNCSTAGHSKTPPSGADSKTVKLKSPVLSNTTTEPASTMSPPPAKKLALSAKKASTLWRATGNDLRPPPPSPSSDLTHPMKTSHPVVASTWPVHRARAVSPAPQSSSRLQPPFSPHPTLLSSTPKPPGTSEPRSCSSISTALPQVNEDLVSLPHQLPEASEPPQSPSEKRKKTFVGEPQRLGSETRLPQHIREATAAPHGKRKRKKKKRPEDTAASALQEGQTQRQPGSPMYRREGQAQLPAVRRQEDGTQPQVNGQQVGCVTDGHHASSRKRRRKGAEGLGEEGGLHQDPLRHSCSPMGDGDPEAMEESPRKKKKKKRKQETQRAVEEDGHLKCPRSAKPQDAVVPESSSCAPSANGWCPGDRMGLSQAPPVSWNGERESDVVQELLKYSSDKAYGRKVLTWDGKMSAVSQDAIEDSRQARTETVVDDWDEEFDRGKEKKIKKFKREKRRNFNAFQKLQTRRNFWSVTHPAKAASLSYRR
Summary of the method: as §1

USP38 = biological target: T2, USP38 (UniProt Q8NB14)
T2 sequence (whole entry): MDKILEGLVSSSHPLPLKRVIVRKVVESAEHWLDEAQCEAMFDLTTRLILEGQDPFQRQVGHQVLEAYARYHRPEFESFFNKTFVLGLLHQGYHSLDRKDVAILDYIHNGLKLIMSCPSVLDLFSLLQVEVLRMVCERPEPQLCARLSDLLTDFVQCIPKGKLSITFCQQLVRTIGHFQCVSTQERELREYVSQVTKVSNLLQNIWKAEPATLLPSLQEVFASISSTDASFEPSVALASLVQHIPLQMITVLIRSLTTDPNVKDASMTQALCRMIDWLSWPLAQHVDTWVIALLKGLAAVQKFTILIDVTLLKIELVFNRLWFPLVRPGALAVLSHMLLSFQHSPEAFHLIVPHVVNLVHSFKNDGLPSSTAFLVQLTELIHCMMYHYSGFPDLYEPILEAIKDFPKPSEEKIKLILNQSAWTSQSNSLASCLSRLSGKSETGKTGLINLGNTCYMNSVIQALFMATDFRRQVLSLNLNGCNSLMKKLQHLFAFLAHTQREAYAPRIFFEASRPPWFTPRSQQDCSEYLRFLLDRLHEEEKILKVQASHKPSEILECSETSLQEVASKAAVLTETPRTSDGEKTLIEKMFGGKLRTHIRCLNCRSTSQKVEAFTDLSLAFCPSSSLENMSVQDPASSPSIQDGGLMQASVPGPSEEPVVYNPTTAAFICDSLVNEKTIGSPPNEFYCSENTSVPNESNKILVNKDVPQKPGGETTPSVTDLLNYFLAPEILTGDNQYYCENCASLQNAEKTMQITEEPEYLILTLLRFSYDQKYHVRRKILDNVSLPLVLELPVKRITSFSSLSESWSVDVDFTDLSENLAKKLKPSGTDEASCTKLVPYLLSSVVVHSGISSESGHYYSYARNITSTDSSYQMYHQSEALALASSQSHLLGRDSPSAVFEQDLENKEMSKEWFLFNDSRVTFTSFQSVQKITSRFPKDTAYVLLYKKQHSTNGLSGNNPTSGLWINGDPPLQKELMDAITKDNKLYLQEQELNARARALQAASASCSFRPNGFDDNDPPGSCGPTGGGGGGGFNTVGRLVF
Summary of the method: as §1

USP39 = biological target: T3, USP39 (UniProt Q53GS9)
T3 sequence (whole entry): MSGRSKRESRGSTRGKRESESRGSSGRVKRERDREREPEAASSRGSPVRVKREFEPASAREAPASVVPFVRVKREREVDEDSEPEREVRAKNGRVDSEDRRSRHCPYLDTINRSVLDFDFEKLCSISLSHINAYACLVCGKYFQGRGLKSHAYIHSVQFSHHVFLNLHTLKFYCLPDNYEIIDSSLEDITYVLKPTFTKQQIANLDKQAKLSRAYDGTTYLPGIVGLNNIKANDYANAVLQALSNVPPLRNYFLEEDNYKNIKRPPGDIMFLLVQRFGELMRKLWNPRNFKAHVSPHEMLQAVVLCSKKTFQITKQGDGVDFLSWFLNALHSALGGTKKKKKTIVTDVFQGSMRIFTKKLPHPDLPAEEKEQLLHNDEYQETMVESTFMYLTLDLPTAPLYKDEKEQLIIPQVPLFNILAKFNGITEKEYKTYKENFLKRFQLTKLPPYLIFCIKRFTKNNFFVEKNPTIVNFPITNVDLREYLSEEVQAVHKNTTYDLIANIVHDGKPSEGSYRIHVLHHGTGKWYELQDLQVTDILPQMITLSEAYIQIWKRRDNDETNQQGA
Summary of the method: as §1

USP4 = biological target: T4, USP4 (UniProt Q13107)
T4 sequence (whole entry): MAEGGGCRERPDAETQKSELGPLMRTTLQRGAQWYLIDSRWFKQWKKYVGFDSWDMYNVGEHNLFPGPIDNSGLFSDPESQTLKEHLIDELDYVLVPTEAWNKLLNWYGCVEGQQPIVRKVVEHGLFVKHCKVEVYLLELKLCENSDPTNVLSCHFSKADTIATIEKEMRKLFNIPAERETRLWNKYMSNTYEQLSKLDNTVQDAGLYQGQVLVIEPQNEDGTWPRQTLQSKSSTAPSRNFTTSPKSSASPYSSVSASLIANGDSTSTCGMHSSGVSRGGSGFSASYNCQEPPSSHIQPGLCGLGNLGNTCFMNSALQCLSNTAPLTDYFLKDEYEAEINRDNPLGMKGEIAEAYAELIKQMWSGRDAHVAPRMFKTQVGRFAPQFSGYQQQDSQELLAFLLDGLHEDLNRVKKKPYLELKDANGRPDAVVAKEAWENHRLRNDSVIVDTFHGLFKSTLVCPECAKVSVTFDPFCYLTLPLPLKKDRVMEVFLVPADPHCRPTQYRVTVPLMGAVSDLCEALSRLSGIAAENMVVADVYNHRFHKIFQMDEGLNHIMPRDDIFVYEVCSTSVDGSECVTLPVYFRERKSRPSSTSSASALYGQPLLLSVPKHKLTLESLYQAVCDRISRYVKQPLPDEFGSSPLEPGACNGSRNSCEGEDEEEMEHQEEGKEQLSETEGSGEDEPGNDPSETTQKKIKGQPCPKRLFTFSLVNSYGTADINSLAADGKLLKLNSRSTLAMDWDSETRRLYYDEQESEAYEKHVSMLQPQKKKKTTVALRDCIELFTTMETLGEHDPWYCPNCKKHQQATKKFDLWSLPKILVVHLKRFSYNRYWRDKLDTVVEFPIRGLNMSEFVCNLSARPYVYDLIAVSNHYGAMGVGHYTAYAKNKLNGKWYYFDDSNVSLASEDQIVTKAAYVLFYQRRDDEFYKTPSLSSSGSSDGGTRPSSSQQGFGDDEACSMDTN
Summary of the method: as §1

Measured: log2 ratio of Biotin-Ahx-Ub-VS probe labelling

Cc1cccc2nc(CCNC(=O)CCl)cn12.Cl
inactive: USP34 -0.19 | USP36 -0.179 | USP38 -0.0583 | USP39 0.203 | USP4 -0.184
